Laboratory results from PubChem BioAssay (EPA / NIEHS).
Inconclusive results are not listed. Calls of active or inactive are those of the source. Rule for the calls, unless noted: active = hit-call score of the fitted dose curve at least 0.9, where 1 is the maximum; inactive = score below 0.9.

What was measured:
[1] = CCTE_Mundy_HCI_Cortical_NOG_NeuriteLength: CCTE's Neurite Outgrowth Assay in rat cortical cells for Neurite Length, Mundy Lab (AID 2284213)
Method in brief: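 First, rat primary cortical cells were plated and, 2 h later, given test chemical as a 1/10 dilution. Finally, βIII-tubulin immunostaining enabled automated imaging of neurite length.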

[2] = CCTE_Mundy_HCI_Cortical_Synap_Neur_Matur_NeuriteSpotCountPerNeuron: CCTE's Synaptogenesis and Neurite Maturation Assay in rat cortical cells for Neurite Spot Count per Neuron Count, Mundy Lab (AID 2284215)
Method in brief: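 Rat cortical primary cultures; AraC DIV 5 to arrest glia; dosing + media change DIV 7; fixed DIV 12. Anti-MAP2/anti-synaptophysin, Hoechst nuclei; HCI puncta count per neuron, positive fitting direction vs DMSO.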

[3] = CCTE_Mundy_HCI_Cortical_Synap_Neur_Matur_NeuriteCount: CCTE's Synaptogenesis and Neurite Maturation Assay in rat cortical cells for Neurite Count, Mundy Lab (AID 2284222);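 note: exposure from day 7 to day 12 in vitro with readout at day 12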
Method in brief: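 In this multiplexed morphology readout, rat primary cortical neurons are fixed at DIV 12 following dosing at DIV 7 and stained for MAP2, synaptophysin and nuclei. High-content image analysis yields neurite count.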

[4] = CCTE_Mundy_HCI_Cortical_Synap_Neur_Matur_CellBodySpotCount: CCTE's Synaptogenesis and Neurite Maturation Assay in rat cortical cells for Cell Body Spot Count, Mundy Lab (AID 2284223)
Method in brief: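 Rat cortical neurons; AraC @ DIV 5; dose + media change DIV 7; fix DIV 12; anti-MAP2/anti-synaptophysin IF, Hoechst; HCI count of soma synaptophysin puncta/neuron; DMSO = negative control.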

[5] = UKN2_HCS_IMR90_cell_viability: Viability Assessment in the University of Konstanz (UKN) Leist Lab Neural Crest Cell Migration Assay in human induced IMR90 Pluripotent Stem Cells (UKN2) (AID 2284233);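 note: cells exposed to compound for 24 h after a 24 h migration phase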
Method in brief: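 After calcein-AM/Hoechst staining, viability is quantified by high-content fluorescence imaging, relative to DMSO, in iPSC (IMR90)-derived neural crest cells. Exposure lasts 24 h, starting after a 24 h migration period on PLO/laminin/fibronectin coating.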

[6] = CCTE_Mundy_HCI_Cortical_NOG_NeuronCount: CCTE's Neurite Outgrowth Assay in rat cortical cells for Neuron Count, Mundy Lab (AID 2284236; active = hit-call score of the fitted dose curve at least 0.9, where 1 is the maximum;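 note: neurons counted by imaging betaIII-tubulin and Hoechst stained cortical cells; cells exposed to compound for about 48 hours before fixation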)
Method in brief: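 Read-out: neuron number by high-content imaging of betaIII-tubulin (Alexa Fluor-488) and Hoechst-labelled rat primary cortical cells.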

[7] = CCTE_Mundy_HCI_Cortical_NOG_BPCount: CCTE's Neurite Outgrowth Assay in rat cortical cells for Branch Point Count, Mundy Lab (AID 2284237)
Method in brief: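 Measured 50.33 h after dosing, this morphology endpoint uses rat primary cortical cultures labelled for betaIII-tubulin. Branch points are quantified by high-content imaging, with DMSO as negative control and baseline.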

[8] = CCTE_Mundy_HCI_hNP1_Casp3_7: CCTE's Caspase-Glo 3/7 Assay in human neuroprogenitor cells for Apoptosis, Mundy Lab (AID 2284240)
Method in brief: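 Apoptosis is scored by activated caspase-3/7 luminescence in WA09-derived neural progenitor cells, measured 26.5 h after chemical dosing. Values represent gain of signal relative to DMSO vehicle.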

[9] = CCTE_Mundy_HCI_hNP1_CellTiter: CCTE's Cell Titer-Glo 2 Assay in human neuroprogenitor cells for Viability, Mundy Lab (AID 2284241; active = hit-call score of the fitted dose curve at least 0.9, where 1 is the maximum)
Method in brief: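 Human neural progenitor cells (hNP1, WA09-derived) were plated on poly-L-ornithine/laminin and grown 40 to 44 hours at 37 °C, 5% CO2 before chemical addition. Twenty-four hours later, ATP was measured by CellTiter-Glo luminescence; loss of signal versus DMSO indicates reduced viability.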

[10] = IUF_NPC2c_oligodendrocyte_migration_120hr: Leibniz Research Institute for Environmental Medicine (IUF) 120-hour Neural Progenitor Cell Migration Assay for Oligodendrocyte Migration (NPC2c) (AID 2284297)
Method in brief: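 Read-out is the mean distance of O4-positive oligodendrocytes from the sphere core edge at 120 h, normalized to radial glia migration and fitted in the gain direction against DMSO. Spheres of primary human neural progenitors differentiated on laminin under continuous compound exposure.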

[11] = IUF_NPC2a_radial_glia_migration_72hr: Leibniz Research Institute for Environmental Medicine (IUF) 72-hour Neural Progenitor Cell Migration Assay for Radial Glia Migration (NPC2a) (AID 2284299)
Method in brief: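 Spheres of human primary neural progenitors migrate on poly-D-lysine/laminin under compound exposure at 37C, 5% CO2. The 72 h radial glia migration distance comes from brightfield images, measured manually.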

[12] = IUF_NPC2b_neuronal_migration_120hr: Leibniz Research Institute for Environmental Medicine (IUF) 120-hour Neural Progenitor Cell Migration Assay for Neuron Migration (NPC2b) (AID 2284300)
Method in brief: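 Read-out is mean distance from sphere edge to each TUBB3-positive neuron at 120 h, expressed relative to radial glia migration distance and to DMSO baseline. Single 0.3 mm human NPC spheres differentiated on laminin under continuous compound exposure.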

[13] = IUF_NPC3_neuronal_differentiation_120hr: Leibniz Research Institute for Environmental Medicine (IUF) 120-hour Neuronal Differentiation Assay (NPC3) (AID 2284301)
Method in brief: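 Value is percent TUBB3-positive neurons among Hoechst-stained nuclei in the migration area, scored by trained CNN after 120 h differentiation. Primary hNPC spheres on poly-D-lysine/laminin, N2 medium, continuous dosing from day 0, half-refeed day 3; DMSO reference.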

[14] = IUF_NPC5_oligodendrocyte_differentiation_120hr: Leibniz Research Institute for Environmental Medicine (IUF) 120-hour Oligodendrocyte Differentiation Assay (NPC5) (AID 2284304; active = hit-call score of the fitted dose curve at least 0.9, where 1 is the maximum;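 note: primary human fetal neural progenitor spheres plated to migrate and differentiate; share of O4-positive cells among Hoechst nuclei found by CNN image analysis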)
Method in brief: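 Oligodendrocyte differentiation was scored after 120 h as the O4-positive share of Hoechst-stained nuclei across the neurosphere migration area, using a trained convolutional neural network on high-content fluorescence images. Human fetal neural progenitor spheres were dosed from day 0, normalised to DMSO.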

[15] = IUF_NPC2-5_cytotoxicity_72hr: Cytotoxicity Assessment at 72 hours in the Leibniz Research Institute for Environmental Medicine (IUF) Neural Progenitor Cell Migration and Differentiation Assay for Cytotoxicity (NPC2-5) (AID 2284306; active = hit-call score of the fitted dose curve at least 0.9, where 1 is the maximum;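 note: LDH release into supernatant measured by resorufin fluorescence marking membrane damage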)
Method in brief: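 Membrane-integrity cytotoxicity at 72 h, read as LDH-driven resorufin fluorescence in supernatant. hNPC spheres from fetal cortex differentiate on coated plates in N2 medium, 37C, 5% CO2; seven serial compound concentrations plus solvent control (DMSO ≤0.1%).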

[16] = IUF_NPC2-5_cytotoxicity_120hr: Cytotoxicity Assessment at 120 hours in the Leibniz Research Institute for Environmental Medicine (IUF) Neural Progenitor Cell Migration and Differentiation Assay (NPC2-5) (AID 2284307; active = hit-call score of the fitted dose curve at least 0.9, where 1 is the maximum)
Method in brief: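 Sphere plating starts differentiation and exposure together at day 0. Compound solution is half-replaced on day 3. At 120 h, medium supernatant is taken for an LDH membrane-integrity read based on resazurin reduction to resorufin fluorescence.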

[17] = IUF_NPC2-5_cell_number_120hr: Cell Number Assessment at 120 hours in the Leibniz Research Institute for Environmental Medicine (IUF) Neural Progenitor Cell Migration and Differentiation Assay (NPC2-5) (AID 2284308);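 note: count of Hoechst-stained nuclei in migration zone around plated human neural progenitor spheres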
Method in brief: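 hNPC spheres, one per well, PDL/laminin, N2 medium, 37C, 5% CO2. Dosing day 0 → half-medium change with fresh compound day 3 → fix 120 h. Readout: Hoechst+ nuclei count, migration area; 7 concentrations plus solvent control.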

[18] = IUF_NPC2-5_viability_120hr: Viability Assessment at 120 hours in the Leibniz Research Institute for Environmental Medicine (IUF) Neural Progenitor Cell Migration and Differentiation Assay (NPC2-5) (AID 2284312)
Method in brief: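 Alamar blue resorufin fluorescence read after 5 days of differentiation, with compound present from day 0 and replenished at day 3. Primary hNPC spheres on laminin-coated plates, 37C; seven concentrations plus solvent control, fitted against DMSO.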

[19] = IUF_NPC1_cytotoxicity_72hr: Cytotoxicity Assessment at 72 hours in the Leibniz Research Institute for Environmental Medicine (IUF) Neural Progenitor Cell Proliferation Assay (NPC1) (AID 2284332; active = hit-call score of the fitted dose curve at least 0.9, where 1 is the maximum;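 note: rising LDH signal means more cytotoxicity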)
Method in brief: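 Readout is fluorescence from LDH-dependent resazurin conversion, sampled from culture medium after compound contact lasting 72 h. Each well holds one 0.25-0.35 mm human progenitor sphere kept at 37C, 5% CO2 with EGF and FGF.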

[20] = CCTE_Mundy_HCI_iCellGluta_NOG_NeuronCount: CCTE's Neurite Outgrowth Assay in iCellGluta cells for Neuron Count, Mundy Lab (AID 2284340; active = hit-call score of the fitted dose curve at least 0.9, where 1 is the maximum;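 note: cells fixed about 48 h after compound addition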)
Method in brief: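 Neuron count read by automated high-content imaging of Hoechst 33342 and betaIII-tubulin/Alexa Fluor-488 labelling in human iPSC glutamatergic neurons. Activity fitted relative to DMSO.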

[21] = CCTE_Mundy_HCI_iCellGluta_NOG_NeuriteCount: CCTE's Neurite Outgrowth Assay in iCellGluta cells for Neurite Count, Mundy Lab (AID 2284342; active = hit-call score of the fitted dose curve at least 0.9, where 1 is the maximum;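 note: chemical exposure about 48 hours starting 2 hours after plating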)

Measured: outcome

C[C@@H]1CC[C@@H](C(C)(C)O)[C@H](O)C1
inactive: all assays above
